KLF5 inhibitor – inhibitors of KLF5 expression. AID 1700. inhibition, % at 5 µM. DLD-1 KLF5 promoter-luciferase reporter, luminescence. actives 0.23% (n = 290,000);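 active = inhibition above a per-plate limit of that plate's mean compound inhibition plus 3 SD, cut at about 60% in these data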;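 also: 0% = DMSO wells and 100% = LY294002 at 200 µM; higher means less KLF5 promoter-driven luciferase light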
aSyn UTR inh – MLPCN primary screen, SNCA 5' untranslated region | alpha-synuclein 5'UTR reporter, inhibitor activity | actives 0.82% (n = 300,000) | inhibition, % (tested at 7.5 µM); in the data active = inhibition above about 60%; inconclusive = no clear call, values can overlap the other calls;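 also: H4 neuroglioblastoma cells stably carrying SNCA 5'UTR luciferase fusion; 0% = DMSO wells and 100% = positive control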
Platelet DG rel – platelet dense granule release activity; AID 1663; actives 0.22% (n = 300,000); inhibition, %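 (compounds screened at 7.5 µM in platelet-rich plasma)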; human platelet-rich plasma, SFLLRN dense granule ATP release, luminescence;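 active = mean replicate score, as percent of positive control, at or above 50; inconclusive = mean below 50 but at least one replicate at or above 50; inactive = mean and every replicate below 50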
HIF activator – HIF pathway transcriptional activation. AID 1910. activation, % at 7.5 µM (by protocol). U2OS HRE-luciferase reporter, luminescence; normalized: DMSO 0%, desferrioxamine 100%. actives 0.32% (n = 300,000);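 active = mean activation of at least 10% of the iron chelator positive control signal, with at least half of replicates also reaching 10%; inconclusive = mean and replicate majority disagree about reaching 10%; inactive = mean and most replicates under 10%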
Wee1 stabilizer – human Wee1 degradation inhibition, primary screen | P30291 | HeLa Luc-Wee1K328M stability, luciferase luminescence; 100% = proteasome inhibitor MG132 effect | reporter increase, % at 5 µM | actives 1.2% (n = 220,000) | AID 1321;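 active = activation above the mean of all tested compounds plus 3 SD, set per screening run, cut at about 8.8% in these data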;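 also: cells exposed to compound for 20 h before luminescence read; 0% = DMSO alone and 100% = MG132 at 30 µM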
Target sequence (P30291 whole entry K328M): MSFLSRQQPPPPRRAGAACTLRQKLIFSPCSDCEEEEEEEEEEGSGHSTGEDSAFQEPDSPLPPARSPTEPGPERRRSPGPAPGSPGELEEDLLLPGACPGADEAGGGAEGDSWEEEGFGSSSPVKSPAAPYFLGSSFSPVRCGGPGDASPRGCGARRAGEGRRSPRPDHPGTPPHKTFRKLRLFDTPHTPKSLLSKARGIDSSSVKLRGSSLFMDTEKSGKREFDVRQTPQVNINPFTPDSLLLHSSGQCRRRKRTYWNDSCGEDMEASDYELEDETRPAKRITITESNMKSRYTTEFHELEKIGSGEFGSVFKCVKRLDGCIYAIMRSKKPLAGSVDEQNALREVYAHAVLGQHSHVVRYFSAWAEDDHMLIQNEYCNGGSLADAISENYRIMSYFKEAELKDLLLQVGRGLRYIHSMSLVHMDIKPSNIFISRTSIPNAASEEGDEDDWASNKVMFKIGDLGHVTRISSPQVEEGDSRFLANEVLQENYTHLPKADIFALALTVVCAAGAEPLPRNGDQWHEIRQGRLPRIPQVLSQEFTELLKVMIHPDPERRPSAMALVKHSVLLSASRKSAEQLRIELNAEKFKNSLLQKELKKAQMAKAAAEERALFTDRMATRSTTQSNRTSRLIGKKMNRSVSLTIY
Wee1 stab conf – confirmation of human Wee1 degradation inhibitors; activation, % at 5 µM; AID 1410; shares compounds with Wee1 stabilizer; actives 4% (n = 1,100); HeLa Luc-Wee1K328M degradation, luminescence; vehicle 0%, proteasome-blocked wells 100%; in the data active = activation above about 8.9%
KLF5 inh confirm – confirmation of KLF5 inhibitors; shares compounds with KLF5 inhibitor; DLD-1 KLF5 promoter firefly luciferase reporter, luminescence; inhibition, % at 4 µM; actives 79% (n = 610);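 active = inhibition above a set limit taken from the earlier primary screen, cut at about 63% in these data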;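 also: 0% = DMSO wells and 100% = LY294002 at 200 µM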
IEC-6 tox – kills rat IEC-6 cells in KLF5 counter-screen | shares compounds with KLF5 inhibitor | IEC-6 rat intestinal cells, viability luminescence | inhibition, % at 4 µM | actives 56% (n = 610); in the data active = inhibition above about 23%;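 also: cells exposed to compounds for 48 hours before viability read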
An asterisk follows results filed as active; ? = inconclusive; . = no result given. Rows were chosen to be rich in hits. Some 2.1% of all compounds tested hit in one or more screens of this group.

SMILES	KLF5 inhibitor	aSyn UTR inh	Platelet DG rel	HIF activator	Wee1 stabilizer	KLF5 inh confirm	IEC-6 tox	others
O=C(COC(=O)CN1C(=O)c2ccccc2C1=O)Nc1ncc(Cl)cc1Cl	29.0	14.5	9.6	-0.1	-2.7	.	.
Cc1ccc(/C=C2\SC(=S)N(CCCC(=O)NC3CCCC3)C2=O)cc1	65.3*	97.5*	-3.8	-4.0	.	3.9	4.5
COc1cc2c(cc1OC)C(C)N(C(=O)Nc1ccc(F)cc1)CC2 (centres undefined)	1.4	-47.9	-1.1	4.7	.	.	.
COC(=O)CNC(=O)C1CCCN1C(=O)OC(C)(C)C (centres undefined)	-3.4	26.9	-0.3	0.1	12.6*	.	.	Wee1 stab conf=-1.1
C[C@@H]1CC[C@]2(O[C@H](CCO)C[C@@H](O)[C@@H]2O)O1	.	-8.3	0.6	0.1	.	.	.
COc1ccc(N/C=C/C(=O)c2cc(OC)c(OC)c(OC)c2)cc1	67.9*	?	-4.1	1.4	.	72.7*	57.3*
CCOC(=O)Cn1c(C(C)=O)nc2ccccc21	3.5	7.6	8.2	0.4	11.7*	.	.	Wee1 stab conf=0.1
CC(=O)Nc1sc2c(c1-c1nc3ccccc3s1)CCN(C(C)C)C2	61.9*	.	.	.	-2.4	61.8*	23.1*
CC1OC(OC2C(OC3C(O[C@H]4CC[C@]5(C)C6C=C[C@]78OC[C@@]9(CC[C@@H](C)[C@H](C)C97)[C@H](O)C[C@@]8(C)[C@]6(C)CC[C@H]5C4(C)C)OC(C)C(O)C3O)OC(CO)C(O)C2O)C(O)C(O)C1O (some centres undefined)	.	34.6	1.2	-3.1	.	.	.
CCCn1c(NC(=O)CN2C(=O)NC3(CCCCC3)C2=O)nc2ccccc21	.	1.6	-12.7	0.3	.	.	.
C=CCNC(=S)NNc1nc(Nc2ccccc2)nc(N2CCCCC2)n1	-83.0	-6.2	-1.9	-0.7	11.3*	.	.	Wee1 stab conf=0.7
CCCC12CN3CCN(CC(C3)/C1=N\NC(=O)c1ccc(F)cc1)C2	-27.1	-31.8	6.5	0.8	3.0	.	.
COc1ccc(/C=C/c2nc3ccccc3n2C)cc1	67.5*	108.8*	112.8*	-6.0	-4.7	95.5*	33.6*
C#CCNC(=O)C1CCN(c2cc(C)nc(-c3ccccc3)n2)CC1	-15.8	6.4	0.6	-0.1	12.0*	.	.	Wee1 stab conf=-1.4
COc1ccc(Cc2nc(-c3ccc(Cl)cc3)no2)cc1	-17.0	-54.9	-5.4	2.1	-0.1	.	.
COC(=O)C1CCN(C(=O)/C=C/c2ccc(OC)cc2)CC1	-139.1	-18.2	6.7	-3.8	11.1*	.	.	Wee1 stab conf=10.3*
COc1cc(CNc2ccc(S(N)(=O)=O)cc2)ccc1OCC(=O)NC1CCCCC1	75.2*	-8.4	-4.8	-0.4	-0.7	-11.6	7.8
CCCC(=O)NC(c1ccccc1OC)c1ccc2cccnc2c1O (centres undefined)	90.7*	123.9*	-8.2	69.0*	-4.5	96.9*	46.8*
O=C(N/N=C/c1ccccc1)c1n[nH]c2c1CCCC2	-81.1	-87.5	2.7	1.6	0.0	.	.
CN(C(=O)c1cc(COc2ccc(F)c(F)c2)on1)C1CCOC1 (centres undefined)	-35.9	-11.2	2.8	1.6	.	.	.
CCOc1ccc(S(=O)(=O)NCc2ccccn2)cc1NC(=O)c1ccccc1F	70.2*	75.6*	4.6	0.4	.	80.5*	54.9*
Cc1cc(C(=O)NCc2ccco2)c2ccccc2n1	-3.7	1.8	-6.7	1.4	-1.6	.	.
Cc1cccc(C)c1NC(=O)c1nc(S(=O)(=O)Cc2ccccc2)ncc1Cl	18.1	19.2	16.8	-2.8	.	.	.
Cc1cc(C)n(-c2ccc(C(=O)Nc3nc4ccccc4s3)cc2)n1	-130.2	-97.3	-1.7	4.3	-1.1	.	.
Cc1ccc(/C=C2/SC(=S)N(CCCC(=O)Nc3ccc(O)cc3)C2=O)cc1	67.5*	86.3*	-7.0	-3.4	0.8	107.0*	7.3
SMILES	KLF5 inhibitor	aSyn UTR inh	Platelet DG rel	HIF activator	Wee1 stabilizer	KLF5 inh confirm	IEC-6 tox	others
COc1ccc(S(=O)(=O)N2CCC(C(=O)Nc3nccs3)CC2)cc1	-29.6	12.5	-4.4	-0.3	.	.	.
C=CCOC(=O)c1[nH]c2c(c1C)C(=O)CC(c1ccco1)C2 (centres undefined)	89.9*	69.2*	-1.9	2.7	-0.2	83.7*	60.2*
COc1ccc(/C=C/c2nc3ccccc3c(=O)o2)cc1	71.0*	101.5*	33.5	-6.3	.	55.1	2.0
CCCCC(=O)NC(c1ccccc1OC)c1ccc2cccnc2c1O (centres undefined)	75.7*	101.2*	-6.0	62.9*	4.6	93.5*	48.1*
COc1ccc(-c2cc3nc(C)n(N)c(=O)c3s2)cc1	96.0*	115.5*	87.0*	-5.9	-6.0	108.7*	36.0*
Oc1ccc(CN2CCc3ccccc3C2)c2cccnc12	70.8*	102.6*	5.9	158.8*	-1.5	62.7*	19.4
COc1ccc(-n2ncc3c(N(C)C4CCCCC4)ncnc32)cc1	73.6*	94.0*	1.3	-2.0	.	64.3*	1.2
CC(=O)N(Cc1ccc(F)cc1)C1=C(NCCc2ccccc2)C(=O)c2ccccc2C1=O	78.8*	69.6*	2.4	-1.7	-1.3	4.6	-5.0
O=[N+]([O-])c1ccc(O)c(/C=N/Nc2ccccn2)c1	65.5*	95.2*	4.4	63.2*	-2.4	57.9	54.0*
CCn1c(SCC(=O)N/N=C(/C)c2ccncc2)nc2ccccc21	-1.8	-10.0	-0.5	0.0	14.7*	.	.	Wee1 stab conf=6.3
Cc1nc(SCC(=O)Nc2nc3ccccc3s2)c(C#N)c(C)c1C	96.3*	99.9*	10.8	-3.9	-5.2	108.0*	27.2*
CCOC(=O)C[C@H]1c2ccc(C(F)(F)F)cc2S(=O)(=O)N1c1cccc(OC)c1	.	21.8	-1.1	0.3	.	.	.
Cc1oc(-c2ccc(Cl)cc2)cc1C(=O)O	-91.3	-82.6	9.9	1.0	-2.7	.	.
COc1ccc(OC)c(N/C=C/C(=O)c2ccccc2)c1	70.1*	82.7*	83.2*	-1.9	.	76.4*	1.6
COC(=O)c1[nH]c2c(c1C)C(=O)CC(c1ccccc1)C2 (centres undefined)	72.2*	28.1	2.0	0.4	2.1	88.1*	72.3*
CCCCn1c(N)c(N(CC(C)C)C(=O)C2CCCO2)c(=O)[nH]c1=O (centres undefined)	.	-9.1	-5.1	0.0	.	.	.
CN(C)CC/C=C1/c2ccc(F)cc2Sc2ccc(Cl)cc21	.	-4.9	-6.3	-0.2	.	.	.
C/C=C/COC(=O)c1[nH]c2c(c1C)C(=O)CC(c1ccco1)C2 (centres undefined)	83.3*	67.4*	-0.1	2.6	-0.4	88.7*	57.4*
O=C(CN(Cc1ccc(Cl)cc1)C(=O)CNS(=O)(=O)c1ccccc1)NCC1CCCO1 (centres undefined)	2.6	0.4	-18.4	-0.2	.	.	.
C=CCn1c(SCc2cc(C(C)=O)ccc2OCC)nc2ccccc2c1=O	64.7*	104.0*	-4.8	-1.1	7.6	79.0*	64.0*
Cc1ccc2occ(/C=N/NC(=O)c3ccccc3O)c(=O)c2c1	63.9*	25.0	-8.0	6.4	.	47.7	-5.7

Assay outcomes from PubChem BioAssay.
